High-throughput results: PubChem, National Center for Advancing Translational Sciences (NCATS)
ALOX15 inhib = inhibitors of human 15-lipoxygenase (ALOX15). purified 15hLO-1, xylenol orange hydroperoxide absorbance. Potency, µM (titrated, usually from 57.1 µM), actives largely listed as inhibitors. 74,000 tested, 1.4% active; further: nearly all actives have a fitted effect of over 55% in size
Target sequence (P16050 whole entry, looked up): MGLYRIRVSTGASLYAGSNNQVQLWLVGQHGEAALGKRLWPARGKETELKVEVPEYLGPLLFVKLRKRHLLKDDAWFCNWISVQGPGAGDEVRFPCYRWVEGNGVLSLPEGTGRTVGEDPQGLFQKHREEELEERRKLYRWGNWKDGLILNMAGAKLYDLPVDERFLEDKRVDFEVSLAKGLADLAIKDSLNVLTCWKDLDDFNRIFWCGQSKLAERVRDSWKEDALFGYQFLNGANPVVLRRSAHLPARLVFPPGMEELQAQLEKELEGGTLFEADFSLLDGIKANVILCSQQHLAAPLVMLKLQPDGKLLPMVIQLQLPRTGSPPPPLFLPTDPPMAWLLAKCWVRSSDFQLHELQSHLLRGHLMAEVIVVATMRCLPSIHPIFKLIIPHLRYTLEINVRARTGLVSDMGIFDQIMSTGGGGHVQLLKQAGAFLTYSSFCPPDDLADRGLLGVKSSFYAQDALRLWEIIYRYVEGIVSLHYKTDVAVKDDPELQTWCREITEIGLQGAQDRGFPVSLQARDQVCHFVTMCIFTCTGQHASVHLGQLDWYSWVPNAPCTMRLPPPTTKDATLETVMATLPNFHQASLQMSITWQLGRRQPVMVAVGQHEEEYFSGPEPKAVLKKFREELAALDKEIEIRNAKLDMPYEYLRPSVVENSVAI
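Readout: Fe(III)-xylenol orange absorbance, 573-to-405 nm ratio as reaction progress. Enzyme 40 nM purified human 15hLO-1, substrate 50 uM arachidonic acid, 6 min RT after 15 min compound preincubation; Hepes pH 7.5 buffer with Triton X-100.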
TSHR ag = agonists of human thyroid stimulating hormone receptor; HEK293-CNG-TSHR cells (CNG channel as cAMP sensor), membrane potential dye, cAMP; AID 926; Potency, µM (highest dose often 57.1 µM), most hits filed as activators; 73,000 tested, 0.48% active; active means well fitted activation curve with a large enough effect in the main read-out, with a control signal flat, not every such curve was filed as active; inconclusive means small, poorly fitted or top-dose-only effect, or a change in a side signal; inactive means no such curve, though single readings can be large or run the other way; reference of the percent scale not stated here;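 further: the control signal comes from parental cells without the receptor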
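HEK 293 cells stably expressing TSHR and a modified CNG channel, with CNG-only parental cells as counterscreen, were preloaded 60 min at room temperature with membrane potential dye containing 100 uM RO 20-1724. Compound exposure was 30 min, and depolarization was read as fluorescence at 590 nm.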
HEK293 cAMP ctrl = counter-screen for TSHR agonists: cAMP increase in parental HEK293. parental HEK293 CNG cAMP sensor, membrane potential fluorescence. Potency, µM (titrated, usually from 57.1 µM), usual class: activators. 73,000 tested, 2.5% active; further: nearly all actives have a fitted effect of over 55% in size
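Parental HEK 293 cells stably expressing a cAMP-gated CNG channel were loaded with membrane potential dye containing 100 uM RO 20-1724 for 60 min. Compound added for 30 min; depolarization read as fluorescence intensity at 590 nm.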
PK Bst = modulators of Bacillus stearothermophilus pyruvate kinase | 51,000 tested, 1.2% active | purified pyruvate kinase, luminescence ATP production; ribose 5-phosphate activator present at AC10 | AID 361 | Potency, µM; in the data active means potency below about 11 µM; inconclusive means mostly about 12 µM to 25 µM;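 the screen sought inhibitors and activators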
Tau filament bind = binders of human tau filaments. P10636. recombinant tau filaments, thioflavin S fluorescence, 15 h; filaments grown with octadecylsulfate alongside compound. Potency, µM (titrated, usually from 57.1 µM). 71,000 tested, 2% active. AID 596;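 further: actives lower thioflavin S fluorescence by blocking filaments or displacing dye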
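Assay mix: 1 uM His-tagged tau, 30 uM sodium octadecylsulfate, thioflavine S dye in HEPES/NaCl/DTT buffer. Compound is added prior to the inducer. Fluorescence after 15 h at 37 C.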
Luciferase inh = inhibitors of firefly luciferase; P08659; purified firefly luciferase, luminescence, 8 min; Potency, µM (highest dose often 57.1 µM), actives largely listed as inhibitors; 72,000 tested, 2.2% active; AID 411; further: nearly all actives have a fitted effect of over 40% in size
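Luminescence read-out after 8 min at room temperature; enzyme reaction used luciferin plus 10 uM ATP (linear range) in imidazole buffer pH 7.2 with KCl, MgCl2, Tween 20 and BSA. Each sample was run as a titration.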
Each line names hits and unclear results; the compound was inactive in the other large screens. An excerpt weighted towards active compounds, which were near 7.8% of everything screened. Unless noted, the call rests on the fitted dose curve; in most records, active means well fitted curve in the direction sought with a large enough effect; inconclusive means small, poorly fitted or top-dose-only effect, or another doubt; inactive means no such curve, though single readings can be large; an effect the other way counts as inactive or inconclusive.

Cc1cc(C)nc(Nc2nc(=O)c3ccccc3s2)n1	ALOX15 inhib 7.94µM (no result: PK Bst)
O=c1[nH]c(SCc2cccc([N+](=O)[O-])c2)nc2nc[nH]c12	none (no result: PK Bst)
COc1ccc(N(C(=O)c2ccco2)C(C(=O)NC2CCCC2)c2ccc(N(C)C)cc2)cc1OC (stereo not drawn)	none
Nc1ccn([C@H]2CC[C@H](CO)O2)c(=O)n1	TSHR ag inconclusive, HEK293 cAMP ctrl inconclusive (no result: ALOX15 inhib, PK Bst)
Cc1ccccc1-c1noc(-c2ccc(O)cc2)n1	Tau filament bind inconclusive, Luciferase inh 20µM (no result: PK Bst)
COc1ccc(-c2nc3cnc(N4CCN(C)CC4)nc3n(Cc3cccs3)c2=O)cc1	none (no result: PK Bst)
O=C(c1cnccn1)N1CCC2(CC1)CN(Cc1ccccc1)C2	none (no result: PK Bst)
CN(C)C(=O)c1ccc(-c2nc(NCc3cccnc3)c3ccccc3n2)cc1	none (no result: PK Bst)
CC(=O)c1cc2c(cc1NC(=O)CN1CCN(c3cccc(C(F)(F)F)c3)CC1)OCO2	TSHR ag inconclusive, HEK293 cAMP ctrl 16µM
O=C(Nc1ccc(N2CCN(Cc3ccccc3)CC2)cc1)c1ncn[nH]1	none
O=C(NC1CCCCC1)c1cnn2c(C(F)(F)F)cc(-c3ccco3)nc12	ALOX15 inhib 25.1µM, Tau filament bind 10µM
COc1ccc(S(=O)(=O)Cc2ccc(C(=O)N3CCN(c4ccc(Cl)cc4)CC3)o2)cc1	TSHR ag 20µM (no result: PK Bst)
COc1ccccc1-c1cc(C(=O)N2CCN(c3ccccc3OC)CC2)no1	none
Cc1cc(C)c2c3c(c(-c4ccccc4)n2n1)c(=O)n(C)c(=O)n3C	none (no result: PK Bst)
c1ccc2oc(SCc3nc4ccccc4s3)nc2c1	TSHR ag inconclusive, HEK293 cAMP ctrl inconclusive, Luciferase inh 15.8µM (no result: PK Bst)
COCCOC(=O)C(C#N)c1nc2ccccc2nc1N1CCCC1 (stereo not drawn)	Tau filament bind 16µM
CCC(=O)Nc1cccc(-c2nnc(SCC(=O)c3ccccc3)n2C)c1	Luciferase inh 16µM (no result: PK Bst)
COc1cc2cc(C(c3nnnn3C(C)(C)C)N3CCc4ccccc43)c(=O)[nH]c2cc1OC (stereo not drawn)	none
Clc1ccccc1-c1nccc(NCc2ccccc2)n1	none (no result: PK Bst)
Cc1cc(=O)oc2c(C)c(OCC(=O)N(C)C)ccc12	none
CCC(C)(C)n1nnnc1CN(Cc1cc2cc(OC)ccc2[nH]c1=O)C1CCCC1	ALOX15 inhib inconclusive, TSHR ag inconclusive, HEK293 cAMP ctrl 20µM
CC1(C)CC(=O)C2=C(C1)OC(N)=C(C#N)C2C1CC=CCC1 (stereo not drawn)	ALOX15 inhib 32µM (no result: TSHR ag)
Clc1ccc(OCc2nn3c(C4CCCCC4)nnc3s2)c(Cl)c1	TSHR ag inconclusive, HEK293 cAMP ctrl 32µM
C[N+]1(NCC[N@@+]2(C)CCc3ccccc3C2)CCCCC1	none (no result: PK Bst)
CC(=O)NC(N1CCCCC1)C(F)(F)C(F)(F)C(F)(F)C(F)F (stereo not drawn)	none (no result: PK Bst)
COc1ccccc1-n1cc(C(=O)NCC(=O)N2CCN(c3ccccc3)CC2)c2ccccc2c1=O	PK Bst 3.7, Luciferase inh 2µM
O=C(c1cccs1)N1CCC(c2ccccc2)C1 (stereo not drawn)	Luciferase inh 13µM (no result: PK Bst)
O=C(COC(=O)c1cccs1)c1ccc2c(c1)OCCO2	PK Bst 0.29, Luciferase inh 0.32µM
COc1ccc(C(=O)Nc2nc(-c3cccs3)cs2)cc1	TSHR ag inconclusive, HEK293 cAMP ctrl inconclusive, PK Bst inconclusive, Luciferase inh 16µM
CC(=O)Nc1cc(CN2CCCCC2)c(O)c2ncccc12	none (no result: PK Bst)
COC(=O)c1c(C(=O)OC)c2cc(C)ccn2c1Cl	TSHR ag inconclusive, HEK293 cAMP ctrl 20µM (no result: PK Bst)
COc1cc(C(Nc2ccc3c(c2)OCO3)C(=O)NC2CCCCC2)cc(OC)c1OC (stereo not drawn)	ALOX15 inhib 0.631µM
O=C1CC2CS(=O)(=O)CC2N1c1ccc(Oc2ccccc2)cc1 (stereo not drawn)	ALOX15 inhib inconclusive
